Results filed as inconclusive are left out. Active and inactive are the calls of the source. The call rests on the fitted dose curve; in most records, active means well fitted inhibition curve with a large enough effect in the signal ratio in the repeat runs (not every such curve was filed as active); inconclusive means weak or mixed curves, or effect the other way; inactive means no such curve, though single readings can be large or run the other way; the % refers to the signal ratio.
Each compound was assayed against Vitamin D3 receptor (Homo sapiens) (UniProt P11473) (assay: qHTS assay to identify small molecule antagonists of the vitamin D receptor (VDR) signaling pathway (AID 743223)). Details: VDR-UAS-bla HEK293T, beta-lactamase FRET ratio, 16 h; series mostly up to 61 µM.
Chain of Vitamin D3 receptor (Homo sapiens) (P11473 whole entry, looked up): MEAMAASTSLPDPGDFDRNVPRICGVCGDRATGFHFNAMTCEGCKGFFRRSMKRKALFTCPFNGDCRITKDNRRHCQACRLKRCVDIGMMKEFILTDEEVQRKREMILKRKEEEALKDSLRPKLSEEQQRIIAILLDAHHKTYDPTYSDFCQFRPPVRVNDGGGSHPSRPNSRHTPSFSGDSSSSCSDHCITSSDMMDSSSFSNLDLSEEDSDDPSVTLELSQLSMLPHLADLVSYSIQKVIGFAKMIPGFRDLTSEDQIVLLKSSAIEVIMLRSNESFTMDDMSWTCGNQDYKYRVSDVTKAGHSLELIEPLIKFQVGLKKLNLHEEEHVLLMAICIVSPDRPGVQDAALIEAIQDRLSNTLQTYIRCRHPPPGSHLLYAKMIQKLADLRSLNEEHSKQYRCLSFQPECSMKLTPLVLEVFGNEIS
Text: U.S. Tox21 Program National Center for Advancing Translational Sciences [NCATS] NIH Chemical Genomics Center [NCGC] U.S. Environmental Protection Agency [EPA] National Institutes of Environmental Health Sciences [NIEHS] National Toxicology Program [NTP] U.S. Food and Drug Administration [FDA] Tox21 Assay Overview: The vitamin D receptor (VDR), a member of nuclear hormone receptor superfamily, plays a critical role in calcium homeostasis and bone metabolism. It is also involved in cell differentiation and growth, and thrombogenicity.
Tox21 Assay Protocol Summary: VDR-bla cells were dispensed at 2,000 cells/5 uL of assay medium per well into black wall/clear-bottom 1536-well plates using a Multidrop Combi (Thermo Fisher Scientific, Waltham, MA) dispenser. After the assay plates were incubated at a 37C and 5% CO2 for 4 h, 23 nL of compounds dissolved in DMSO, positive controls or DMSO only was transferred to the assay plate by a Pintool station (Kalypsys, San Diego, CA), followed by addition of 1 uL of 1alpha, 25-Dihydroxy Vitamin D3 (3 nM, final concentration in the wells) using a Bioraptr Flying Reagent Dispenser (FRD) workstation (Beckman Coulter, Indianapolis, IN). The plates were incubated at 37C and 5% CO2 for 16 h, and then 1 uL of LiveBLAzerTM B/G FRET substrate was added using a Bioraptr FRD. The plates were incubated at room temperature for 2 h and fluorescence intensity was measured by an Envision plate reader (PerkinElmer, Shelton, CT).
`CCCn1cc[n+](C)c1C` was tested, and the outcome was “inactive”.
In the case of `CCN[C@H]1C[C@H](C)S(=O)(=O)c2sc(S(N)(=O)=O)cc21`, the outcome was “inactive”.
In the case of `Cc1ccc(-c2ncc(Cl)cc2-c2ccc(S(C)(=O)=O)cc2)cn1`, the outcome was “inactive”.
For `COCCOCC(OC)OC`, the outcome was “inactive”.
In the case of `CCCCOC(=O)CCC(C)=O`, the outcome was “inactive”.
`CC(C)(C)C(=O)Oc1ccc(S(=O)(=O)Nc2ccccc2C(=O)NCC(=O)O)cc1` was tested, and the outcome was “inactive”.
In the case of `NO`, the outcome was “inactive”.
With `C[N+](C)(CCOc1ccccc1)Cc1cccs1` the outcome was “inactive”.
For `C[N+]12CCC(CC1)C(OC(=O)C(O)(c1ccccc1)c1ccccc1)C2` (stereo not given), the outcome was “inactive”.
For `CCCC[N+](C)(CCCC)CCCC`, the outcome was “inactive”.
For `CC(CC=O)CC(C)(C)C` (stereo not given), the outcome was “inactive”.
`CCCCCCCCCCCCCCCCCCO` was tested, and the outcome was “inactive”.
`FB(F)F` was tested, and the outcome was “inactive”.
For `C=COCC1CCC(COC=C)CC1` (stereo not given), the outcome was “inactive”.
For `CC1CCC(CO)CC1` (stereo not given), the outcome was “inactive”.
With `CCN1CCOCC1` the outcome was “inactive”.
In the case of `O=C(c1ccccc1)C1(O)CCCCC1`, the outcome was “inactive”.
With `Clc1cc(Cl)c(Cl)nc1Cl` the outcome was “inactive”.
`CCCCOCCOC(=O)COc1cc(Cl)c(Cl)cc1Cl` was tested, and the outcome was “inactive”.
With `CCOc1ccc2nc(S(N)(=O)=O)sc2c1` the outcome was “inactive”.
In the case of `Cc1ccc(-c2ccccc2C#N)cc1`, the outcome was “inactive”.
With `CO/N=C(\C(=O)N[C@@H]1C(=O)N2C(C(=O)O)=C(CSc3nc(=O)c(O)nn3C)CS[C@H]12)c1csc(N)n1` the outcome was “inactive”.
`CC[N+](C)(CC)CCOC(=O)C1c2ccccc2Oc2ccccc21` was tested, and the outcome was “inactive”.
`CC1(C)OC[C@@H](COC(=O)CCc2ccc(OC[C@@H](O)CNCCNC(=O)N3CCOCC3)cc2)O1` was tested, and the outcome was “inactive”.
For `Nc1ccncc1N`, the outcome was “inactive”.
`CC(=O)c1cnccn1` was tested, and the outcome was “inactive”.
For `O=S(=O)(O)c1cccc2c(S(=O)(=O)O)cccc12`, the outcome was “inactive”.
For `Nc1ccn([C@@H]2O[C@H](CO)[C@@H](O)[C@@H]2O)c(=O)n1`, the outcome was “inactive”.
In the case of `CC1=CC(=O)[C@H]2C[C@@H]1C2(C)C`, the outcome was “inactive”.
For `CCOC(=O)C(=O)CCCCCCl`, the outcome was “inactive”.
With `Cc1cc(C)c(N=Nc2c(O)c(S(=O)(=O)O)cc3cc(S(=O)(=O)O)ccc23)cc1C` the activity change, negative = inhibition was -3.01% [at 6.95 µM] (inactive).
In the case of `CCCC(C)C(=O)OCC` (stereo not given), the outcome was “inactive”.
For `CN1CCC(=C2c3ccccc3CCc3cccnc32)CC1`, the outcome was “inactive”.
In the case of `CCCCCC(=O)OCCc1ccccc1`, the outcome was “inactive”.
With `CC1OC1C1CCC2(C)OC2C1` (stereo not given) the outcome was “inactive”.
In the case of `O=[N+]([O-])c1ccc(/C=N\O)o1`, the outcome was “inactive”.
In the case of `CCC1C(=O)OCC1Cc1cncn1C` (stereo not given), the outcome was “inactive”.
For `CC(C)=CCC/C(C)=C/C#N`, the outcome was “inactive”.
For `Cc1ncc(COP(=O)(O)O)c(C=O)c1O`, the outcome was “inactive”.
In the case of `CNCC(O)c1ccc(O)c(O)c1` (stereo not given), the outcome was “inactive”.

— PubChem BioAssay (Tox21)
On the % scale 0 is the no-effect control and ±100 the full control effect.
